Data taken from article PMC5540273 (PLoS ONE, 2017).

What was measured:
Conditions in all cases: concentration: 1 μM, replicates: in singlicate; n = 1
PDGFRB = test system: PDGFRB
PDPK1 = test system: PDPK1
PFTAIRE2 = test system: PFTAIRE2
PFTK1 = test system: T1, PFTK1
T1 construct: gene CDK14

PHKG1 = test system: PHKG1
PHKG2 = test system: PHKG2
PIK3C2B = test system: PIK3C2B
PIK3C2G = test system: PIK3C2G
PIK3CA = test system: PIK3CA
PIK3CB = test system: PIK3CB
PIK3CD = test system: PIK3CD
PIK3CG = test system: PIK3CG
PIK4CB = test system: T2, PIK4CB
T2 construct: gene PI4KB

PIKFYVE = test system: PIKFYVE
PIM1 = test system: PIM1
PIM2 = test system: PIM2
PIM3 = test system: PIM3
PIP5K1A = test system: PIP5K1A
PIP5K1C = test system: PIP5K1C
PIP5K2B = test system: PIP5K2B
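Note: KINOMEscan kinase panel screen.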

SMILES | %Inh (PDGFRB) [%] | %Inh (PDPK1) [%] | %Inh (PFTAIRE2) [%] | %Inh (PFTK1) [%] | %Inh (PHKG1) [%] | %Inh (PHKG2) [%] | %Inh (PIK3C2B) [%] | %Inh (PIK3C2G) [%] | %Inh (PIK3CA) [%] | %Inh (PIK3CB) [%] | %Inh (PIK3CD) [%] | %Inh (PIK3CG) [%] | %Inh (PIK4CB) [%] | %Inh (PIKFYVE) [%] | %Inh (PIM1) [%] | %Inh (PIM2) [%] | %Inh (PIM3) [%] | %Inh (PIP5K1A) [%] | %Inh (PIP5K1C) [%] | %Inh (PIP5K2B) [%]
Nc1nccc2scc(-c3ccc4c(c3)CCN4C(=O)Cc3cc(F)ccc3F)c12 [GSK2587663] | 35 | 0 | 15 | 15 | 4 | 0 | 0 | 0 | 0 | 0 | 0 | 0 | 0 | 0 | 0 | 0 | 0 | 0 | 49 | 13
COc1ccc(Nc2nccc(N3CCC(NC(=O)Nc4ccc5c(c4)OCO5)C3)n2)cc1 (centres unmarked) [GSK1379745] | 24 | 27 | 11 | 7 | 0 | 9 | 9 | 0 | 0 | 0 | 5 | 0 | 14 | 14 | 9 | 0 | 0 | 11 | 51 | 40
COc1ccc(Nc2nccc(N3CCC(NC(=O)c4cccc(NC(C)=O)c4)C3)n2)cc1 (centres unmarked) [GSK1379732] | 20 | 10 | 17 | 36 | 0 | 1 | 0 | 0 | 0 | 9 | 0 | 0 | 0 | 0 | 0 | 0 | 0 | 49 | 70 | 12
Nc1nc(-c2cccnc2)c(-c2ccnc3ccccc23)s1 [GW684083] | 28 | 0 | 16 | 27 | 14 | 0 | 0 | 0 | 0 | 0 | 0 | 0 | 0 | 12 | 0 | 0 | 0 | 25 | 58 | 0
Cl.Cl.c1ccc(-c2cc3ccncc3cc2OC2CCNCC2)cc1 [GSK1122999] | 42 | 0 | 34 | 12 | 2 | 0 | 7 | 0 | 4 | 26 | 30 | 3 | 0 | 0 | 25 | 0 | 39 | 0 | 25 | 10
Cc1ccc(C)c(NC(=O)NCCNc2ccnc(Nc3ccc(F)cc3)n2)c1 [GSK1379878] | 6 | 0 | 10 | 0 | 0 | 0 | 0 | 0 | 0 | 0 | 0 | 0 | 0 | 0 | 0 | 0 | 0 | 41 | 48 | 15
CSc1ccc(NC2=C(c3ccccc3Cl)C(=O)NC2=O)cc1 [SB-342411] | 31 | 80 | 20 | 25 | 0 | 25 | 0 | 17 | 0 | 3 | 0 | 0 | 0 | 0 | 0 | 0 | 0 | 0 | 33 | 0
CCc1nc(-c2cccc(C)c2)c(-c2ccnc(NC(=O)c3ccccc3)c2)s1 | 0 | 0 | 17 | 10 | 0 | 0 | 14 | 49 | 0 | 29 | 44 | 0 | 62 | 1 | 0 | 0 | 0 | 15 | 0 | 64
CS(=O)(=O)CCNCc1ccc(-c2ccc3ncnc(Nc4ccc(OCc5ccccc5)c(Cl)c4)c3c2)o1.Cl [GW574783] | 14 | 17 | 0 | 0 | 13 | 0 | 38 | 0 | 0 | 0 | 0 | 0 | 8 | 23 | 0 | 5 | 0 | 32 | 62 | 0
C[C@H]1CC[C@@H](C(=O)Nc2ccccc2)CN1c1cc(-c2ccc3c(N)n[nH]c3c2)nc(N)n1 [GSK2283293] | 11 | 25 | 15 | 11 | 0 | 0 | 0 | 0 | 0 | 0 | 0 | 0 | 0 | 0 | 13 | 0 | 0 | 0 | 19 | 24
